Assay outcomes deposited in PubChem by several laboratories.
This is a sample that favours compounds with a hit; in the whole collection about 3.4% have one here.
NF-kB expr up = compounds increasing NF-kB expression in human neuronal cells; fold change at 12.5 µM; NF-kB reporter expression; active compounds read high; 190,000 tested, 1.6% active; in the data active = fold change above about 3.3
hcDAF12 agonist = activators of H. contortus DAF-12 nuclear receptor; HEK293 hcDAF-12 lit1-tk-luc reporter, luminescence; 0% DMSO, 100% Δ7-dafachronic acid; activation, % at 6.8 µM; 370,000 tested, 1.4% active; AID 652067;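 active = activation above the mean of all tested compounds plus 3 SD, cut at about 5.5% in these data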;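 note: 100% = response to 3 µM Δ7-dafachronic acid high control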
APP 5'UTR act = activates APP 5'UTR luciferase reporter; SH-SY5Y APP 5'UTR luciferase reporter, luminescence; zero percent = DMSO vehicle wells; activation, % at 2 µM; 190,000 tested, 1% active; AID 1276;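 active = activation above a set limit, based on mean plus 3 SD of controls, cut at about 140% in these data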
ssDAF-12 act = activators of S. stercoralis DAF-12 nuclear receptor | activation, % at 6.8 µM | 370,000 tested, 1% active | HEK293 ssDAF-12/GRIP1 lit1-tk-luc reporter, luminescence; % of 3 µM dafachronic acid response | AID 652126;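 active = activation above the mean over all tested compounds plus 3 SD, cut at about 0.9% in these data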;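 note: 0% = DMSO-only wells and 100% = 3 µM delta7-dafachronic acid wells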
hgDAF-12 ag = agonists of H. glycines DAF-12 nuclear receptor. 370,000 tested, 1.8% active. activation, % at 6.8 µM. HEK293 GAL4-hgDAF12 UAS-luciferase reporter, agonist luminescence; normalized to butyrate control. AID 687014;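 active = activation above a cutoff set at the mean of all screened compounds plus 3 SD, cut at about 10% in these data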;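 note: 0% = DMSO wells and 100% = sodium butyrate wells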
LXRb hcDAF ctr = LXR-beta agonism as hcDAF-12 counter-screen. 3,400 tested, under 10 active. activation, % at 6.8 µM. HEK293 Gal4-LXR tk-luc reporter, luminescence, 24 h; normalized: DMSO 0%, positive control 100%. shares compounds with hcDAF12 agonist;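 active = mean percent activation of the reporter above a cutoff set as the average over tested compounds plus their standard deviation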
Target sequence (P55055 whole entry, looked up, the tested form may be a part): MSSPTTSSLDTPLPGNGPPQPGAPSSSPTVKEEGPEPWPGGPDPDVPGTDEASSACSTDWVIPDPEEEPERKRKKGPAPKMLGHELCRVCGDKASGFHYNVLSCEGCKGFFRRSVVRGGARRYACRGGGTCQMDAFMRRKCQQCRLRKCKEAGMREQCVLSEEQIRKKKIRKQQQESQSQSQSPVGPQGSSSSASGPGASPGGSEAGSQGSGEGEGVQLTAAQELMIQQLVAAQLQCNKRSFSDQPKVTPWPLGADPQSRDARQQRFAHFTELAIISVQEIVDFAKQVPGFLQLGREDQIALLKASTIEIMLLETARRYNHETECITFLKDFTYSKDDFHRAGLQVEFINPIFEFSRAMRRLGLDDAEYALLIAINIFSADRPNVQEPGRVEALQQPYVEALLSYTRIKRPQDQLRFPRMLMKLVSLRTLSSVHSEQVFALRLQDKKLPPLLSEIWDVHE
hcDAF12 ag = confirmation of H. contortus DAF-12 agonists. shares compounds with hcDAF12 agonist. HEK293 hcDAF-12 lit1-tk-luc reporter, luminescence; % of Δ7-dafachronic acid response. activation, % at 6.8 µM. 3,400 tested, 61% active. AID 743032;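 active = mean activation across triplicate tests above the threshold derived from the earlier primary screen, cut at about 5.5% in these data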;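 note: 0% = DMSO only wells and 100% = 3 µM Δ7-dafachronic acid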
Starred values were filed as active, the others as inactive; x = not tested or not shown.

SMILES | NF-kB expr up | hcDAF12 agonist | APP 5'UTR act | ssDAF-12 act | hgDAF-12 ag | LXRb hcDAF ctr | hcDAF12 ag
COc1ccc(-c2noc(C3CCCN(C(=O)Nc4ccc5c(c4)OCO5)C3)n2)cc1 (configuration not stated) | x | -0.2 | x | -0.7 | 8.8 | x | x
CCOC(=O)c1cc2ccc3ccccc3c2s1 | 3.06 | 7.2* | 74.5 | 1.3* | 10.8* | 1.1 | 11.4*
CC(=Nc1ccc(C)cc1)c1sc2ccccc2c1O | 4.79* | 11.0* | 196.8* | 2.2* | 15.0* | 2.1 | 13.1*
CN(c1ccc(O)cc1)c1nc(-c2ccccc2)cs1 | 6.87* | 8.8* | 242.8* | -0.3 | 19.6* | 1.6 | 6.2*
COc1ccc(-n2c(SCC(=O)NCC3CCCO3)nnc2-c2ccncc2)cc1 (configuration not stated) | x | -0.6 | x | -1.6 | 7.6 | x | x
CC(=O)Nc1scc(C)c1-c1nc2ccccc2s1 | x | 0.1 | x | -0.3 | -2.8 | x | x
CCCC1CCC2(CC1)CCC2OC(=S)Nc1cccc(C(F)(F)F)c1 (configuration not stated) | x | -0.1 | x | -1.7 | -3.2 | x | x
O=C(CSc1nnc(-c2ccccc2O)o1)N1CCCCC1 | x | 0.7 | x | -0.5 | 3.0 | x | x
Cc1cnc(C(=O)OCC(=O)Nc2cc(Cl)ccc2C#N)cn1 | x | 6.6* | x | 0.4 | 3.4 | -0.2 | 4.2
CCOc1ccc(-c2nc(CCl)cs2)cc1 | 3.77* | 9.1* | 47.8 | -1.1 | 12.7* | 0.5 | 2.8
Cc1cc(Cl)ccc1OCC(=O)OCC(=O)Nc1ccc(Cl)cn1 | x | 2.3 | x | -0.7 | 0.7 | x | x
C(=C\c1ccc2ccccc2n1)/c1ccccc1 | x | 13.6* | 175.5* | 1.3* | 5.7 | 0.9 | 13.0*
Oc1cccc(Nc2nc(O)c(/C=C3\C=Nc4ccccc43)s2)c1 | x | 6.8* | x | 0.5 | 10.3 | 0.3 | 7.0*
O=C(Cc1ccc(O)cc1)NC1CCCCCC1 | x | 6.8* | x | -0.3 | 7.7 | 0.2 | 3.6
CC(C)N(Cc1cn(Cc2ccccc2)nn1)S(=O)(=O)c1ccccc1Br | x | 1.6 | x | -1.6 | -0.3 | x | x
CC(=O)Nc1ccc(Nc2nccc(C)n2)cc1 | x | 4.2 | x | 0.1 | 4.1 | x | x
CCCCCCc1c[nH]c2ccc(O)c(-c3ccccc3)c12 | x | -1.9 | x | -1.2 | -1.9 | x | x
CC1CCCCN1C(=O)CSc1nnc(-c2ccccc2O)o1 (configuration not stated) | x | 15.2* | x | 1.7* | 16.0* | 1.4 | 20.5*
CCn1cc(Cl)c(C(=O)N2N=C3/C(=C/c4cccs4)CCCC3C2c2cccs2)n1 (configuration not stated) | 0.78 | 6.6* | 17.5 | -0.7 | 2.0 | -0.1 | 4.7
O=C(Nc1ccc(Cl)cc1)[C@@H]1[C@@H]2C(=O)N(c3ccc4ccccc4c3)C(=O)[C@@H]2[C@H]2C=CC=NN21 | 1.08 | 6.8* | -7.8 | -0.3 | 0.1 | -0.1 | 1.8
CCn1c(COc2ccc(Cl)cc2)nnc1SCC(=O)Nc1ccccc1-c1ccccc1 | x | -3.7 | x | -2.0 | -1.5 | x | x
Clc1ccc2nc(-c3cccc(Br)c3)c(Cc3ccccc3)n2c1 | x | 1.6 | x | -0.2 | 5.5 | x | x
Cc1ccc2nc(-c3ccc(SCC(=O)O)nc3)[nH]c2c1 | 0.74 | 1.4 | 13.1 | 0.0 | 6.0 | x | x
Cc1cccc(N=Nc2c(O)[nH]c3ccc(Br)cc23)c1 | x | 11.7* | x | 0.7 | 6.6 | 0.2 | 6.3*
CCOC(=O)c1cc(-c2cccc(O)c2)oc1C | x | 9.8* | x | 3.3* | 14.3* | 1.0 | 13.1*
CS(=O)(=O)N1N=C(c2ccccc2)CC1c1ccc2c(c1)OCO2 (configuration not stated) | 1.98 | 7.0* | -0.3 | 0.6 | 6.7 | 0.5 | 7.4*
Cc1cc(N(C)C)ccc1N=Nc1ccc(N)cc1 | x | 1.1 | x | -0.7 | 3.9 | x | x
C=CCNC(=O)NCC1CCN(Cc2ccc(OC)cc2)CC1 | x | 2.7 | x | -1.5 | -0.9 | x | x
CC(NC(=O)c1ccccc1)c1ccc(Br)cc1 (configuration not stated) | 0.99 | -0.3 | -1.1 | -0.9 | -0.7 | x | x
Cc1ccc(Nc2nc3ccccc3nc2-n2nc(C)cc2C)cc1 | 1.56 | 8.8* | 16.2 | -0.1 | 6.2 | 0.0 | 1.9
